Most compounds without a hit are left out; they make up all but 5.7% or so of the library.
B2AR arrestin: qHTS assay of beta-arrestin-biased ligands of beta2-adrenergic receptor. Beta-2 adrenergic receptor (Homo sapiens), P07550. beta-arrestin recruitment to beta2AR, cell-based reporter. Potency, µM (top dose mostly 46.1 µM), for inactives: at the top dose activation, most hits filed as activators. 330,000 compounds, 0.02% hits;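 also: 0% = DMSO controls and full agonism = EC100 isoproterenol or metaproterenol; nearly all actives have a fitted effect of over 65% in size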
Target sequence (P07550 whole entry, looked up): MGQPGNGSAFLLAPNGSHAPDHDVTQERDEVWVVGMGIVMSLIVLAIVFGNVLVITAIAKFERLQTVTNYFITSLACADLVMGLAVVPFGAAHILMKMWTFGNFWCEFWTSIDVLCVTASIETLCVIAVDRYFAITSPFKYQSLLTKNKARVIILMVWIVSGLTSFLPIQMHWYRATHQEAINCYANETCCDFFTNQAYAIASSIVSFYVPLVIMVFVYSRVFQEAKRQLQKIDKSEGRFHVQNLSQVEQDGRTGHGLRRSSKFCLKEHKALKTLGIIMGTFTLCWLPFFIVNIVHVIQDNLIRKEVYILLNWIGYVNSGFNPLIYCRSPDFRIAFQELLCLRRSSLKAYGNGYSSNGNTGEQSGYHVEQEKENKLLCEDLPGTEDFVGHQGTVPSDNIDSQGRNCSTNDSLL
NPSR antagonist: qHTS Assay for Antagonists of the Neuropeptide S Receptor: cAMP Signal Transduction. Q6W5P4. AID 1461, 2008. Potency, µM (top dose mostly 38.3 µM), inactives show at the highest dose activity change, negative = inhibition, actives largely listed as inhibitors. CHO-NPSR cells, cAMP TR-FRET, antagonist mode. 220,000 compounds, 1% hits; also: nearly all actives have a fitted effect of over 50% in size
RORgamma inh: qHTS for inhibitors of ROR gamma transcriptional activity; 310,000 compounds, 5.4% hits; Drosophila S2 Gal4-RORgamma UAS-luciferase reporter, 20 h; AID 2551, 2010; Potency, µM (doses to about 53.6 µM), for the others: at the top dose activity change, negative = inhibition, most hits filed as inhibitors; also: nearly all actives have a fitted effect of over 60% in size
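Using a luciferase readout, inhibitors were identified by reduced reporter activity in Drosophila cells coexpressing a copper-inducible Gal4–ROR gamma fusion and UAS-driven Photinus luciferase, incubated 20 hr after 700 uM copper sulfate.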
Gal4-VP16 FLuc: VP16 counterscreen qHTS for inhibitors of ROR gamma transcriptional activity; 310,000 compounds, 3.5% hits; AID 2546, 2010; Potency, µM (top dose mostly 53.6 µM), inactives show at the highest dose activity, negative = inhibition, hits mostly inhibitors; Drosophila S2 Gal4-VP16 UAS-luciferase, luminescence, 20 h;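 also: Gal4-VP16 expression switched on by copper sulfate through the metallothionein promoter; nearly all actives have a fitted effect of over 50% in size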
The depositor's hits bear a star; u = inconclusive; x = no result shown; [ ] = dose if it differs, or a comment. Calls follow the shape of the dose curve; as a rule, active = well fitted curve in the direction sought with a large enough effect; inconclusive = small, poorly fitted or top-dose-only effect, or another doubt; inactive = no such curve, though single readings can be large; an effect the other way counts as inactive or inconclusive. Unless noted, % is scaled to controls: 0 for no effect and ±100 for the full control effect; potency is read from the fitted curve at half-maximal effect.

SMILES	B2AR arrestin	NPSR antagonist	RORgamma inh	Gal4-VP16 FLuc
Cc1cccnc1CN1CCN(Cc2nc(C(c3ccccc3)c3ccccc3)no2)CC1	0.1%	-0.9%	11.2µM*	-24.6%
Oc1ccc(/C=N/NC(=S)Nc2cccnc2)cc1O	-0.2%	-4.5%	8.91µM*	u
Cc1c(O)ccc(/C=N/Nc2ncccc2[N+](=O)[O-])c1O	-0.4%	x	10µM*	u
O=C(N/N=C\c1c(O)ccc2ccccc12)c1ccc(S(=O)(=O)N2CCCCC2)cc1	-0.5%	0.9%	2.51µM*	3.98µM*
Cc1nc2c(-c3ccc(Cl)cc3)c(C)[nH]n2c(=O)c1Cc1ccccc1	0.1%	-42.9%	1.41µM*	u
CNC(=S)N/N=C/c1c(C)nn(-c2ccc(F)cc2)c1Cl	-0.2%	-12.2%	2.82µM*	7.08µM*
CCCc1cc(C(=O)NNC(=S)NCC2CCCO2)cs1 (stereo not drawn)	-0.5%	24.3%	-6.8%	-20.0%
CCOc1ccc(NC(=S)Nc2ccc(Br)cc2Cl)cc1	-0.4%	-14.9%	14.1µM*	u
O=C(CCl)N(C1CCCC1)C1CCS(=O)(=O)C1 (stereo not drawn)	-0.8%	x	u	15.8µM*
Cn1ncc2c(NNC(=O)c3ccc(Cl)cc3Cl)ncnc21	-1.1%	7.1%	6.31µM*	7.08µM*
CCN(CC)c1ccc(S(=O)(=O)N2CCOCC2)cc1NC(=O)CSc1n[nH]c(N)n1	0.0%	-5.0%	u	5.9%
CC1CCc2sc(-c3n[nH]c(=S)o3)cc2C1 (stereo not drawn)	0.0%	-55.3%	u	u
Cc1nc2ccccc2n1Cc1ccccc1	0.4%	x	0.5%[1.91 µM]	u
O=C(NCc1cccnc1)/C(=C\c1ccc(-c2ccc(Br)cc2)o1)S(=O)(=O)c1ccccc1	-0.6%	-51.4%	u	u
Cc1ccc(N2CCN(/N=C/c3ccncc3)CC2)cc1	0.0%	10.0%	-2.7%	14.1µM*
Cc1cc(-c2ccccc2)nc(N/N=C/c2ccccc2)n1	-1.1%	x	14.1µM*	u
Cc1c(-c2ccc(Br)cc2)nc2ccccn12	-0.8%	-29.1%[46.1 µM]	10µM*	u
CCOc1ncccc1C(=O)OCC(=O)N(CC)c1ccccc1	0.1%	-6.0%	27.3%	-18.7%
O=C(NCCc1ccc(Cl)cc1)c1cc(-c2ccccn2)nc2ccccc12	0.4%	x	11.2µM*	u
Cc1c(CCO)c(=O)[nH]n1C(=O)c1ccc(F)cc1	-0.3%	-9.7%[46.1 µM]	10µM*	11.2µM*
Cc1ccc(NC(=O)C2CC(=O)N(c3ccc4c(c3)OCCO4)C2)nc1 (stereo not drawn)	0.2%	x	x	x
COCc1[nH]nc2c1C(c1ccccc1Cl)C(C#N)=C(N)O2 (stereo not drawn)	-0.1%	-9.7%[46.1 µM]	-22.0%	-16.6%
Cc1cccc(Cn2cc(SCC(=O)Nc3nccs3)c3ccccc32)c1	0.4%	u	u	u
Cc1ccc(-n2cc(CN(C)Cc3ncc[nH]3)c(-c3cccc(C)c3)n2)cc1	-0.5%	-48.8%	-1.5%	6.31µM*
COc1ccc(NC(=O)CN(C)CC(=O)Nc2cccc(S(=O)(=O)N(C)c3ccccc3)c2)cc1	-0.1%	-22.1%	-22.8%	-1.2%
SMILES	B2AR arrestin	NPSR antagonist	RORgamma inh	Gal4-VP16 FLuc
C/C(=N\NC(=S)NCc1ccccc1)c1ccc2c(c1)OCCO2	-0.2%	-43.7%	2.82µM*	8.91µM*
Cc1cc2ncn(-c3ncnc4scc(-c5ccccc5)c34)c2cc1C	-1.4%	u	5.62µM*	-25.0%
CCCn1c2ccc(C)cc2c2n[nH]c(=S)nc21	2.7%	x	1.78µM*	3.55µM*
CN1C(=O)c2c(sc3c2CCCC3)NC1c1ccccc1O (stereo not drawn)	-0.6%	-6.5%[46.1 µM]	39.6%	u
CCN1CNC(=S)N(c2ccccc2OC)C1	0.1%	5.0%[46.1 µM]	-22.6%	-0.3%
CCOC(=O)c1ccc(NC(=O)CN2CCN(C(=O)C3CCCO3)CC2)cc1 (stereo not drawn)	-0.3%	x	x	x
O=C1[C@H]2[C@H]3[C@H](O)[C@H](O)C/C(=N/OC[C@@H](O)COCc4ccco4)[C@@H]3CC[C@@H]2C(=O)N1Cc1ccccc1	x	x	8.3%[10 µM]	-1.4%[10 µM]
O=C(COc1ccc(-c2ccccc2)cc1)NNC(=O)NC1CCCCC1	-0.2%	-12.6%	-11.1%	-25.6%
C/C=C1\C(=O)C[C@H]2[C@@H]3CCC4=CC(=O)CC[C@]4(C)[C@H]3CC[C@]12C	x	x	-7.3%	3.3%
COc1ccc(CN=C2NN=C(c3cccc(OC)c3)CS2)cc1	0.4%	-6.9%	4.1%	-22.8%
CCOC(=O)NC(=S)Nc1cccc(NC(=S)NC(=O)OCC)c1	0.0%	-3.0%	7.08µM*	u
O=C(N/N=C/c1ccccc1O)C1CC(=O)N(c2ccc(F)cc2)C1 (stereo not drawn)	-1.1%	x	2.82µM*	6.31µM*
COc1ccccc1/C=N/NC(=S)Nc1cccnc1	u	-37.8%	0.708µM*	u
COc1ccc(CNC(=O)C/C(C)=N/NC(=O)c2cc(OC)cc(OC)c2)cc1	-0.1%	x	-12.1%	-6.6%
CCN(C(=O)c1ccco1)C1C2CC3CC(C2)CC1C3 (stereo not drawn)	0.2%	x	-9.5%	0.3%
Cc1ccc(NC(=O)C(c2ccccc2)N(C)C)cc1Cl (stereo not drawn)	-0.3%	-32.9%	17.8µM*	u
CC(C)c1ccc(-c2noc(C3CCCN(C(=O)c4ccc(F)cc4F)C3)n2)cc1 (stereo not drawn)	-0.5%	u	u	8.91µM*
NS(=O)(=O)c1ccc(CCNC(=O)c2cc(-c3ccccn3)nc3ccc(Br)cc23)cc1	0.0%	10µM*	-28.4%	-12.9%
Cc1cc(N2CCOCC2)nc2ccc(NC(=S)N3CCN(c4ccccc4)CC3)cc12	-0.2%	-22.0%	u	7.6%
N#Cc1ccc(CN2CC3(CCN(C(=O)c4cccc(F)c4)CC3)C2)cc1	x	x	-4.9%	8.6%
COc1ccccc1Sc1nc(-c2ccccc2)ncc1OC	-0.2%	-39.6%	7.9%	0.6%
NC(=S)Nc1ccc(Oc2ccc(NC(N)=S)cc2)cc1	0.3%	-4.2%[46.1 µM]	10.4%	-0.9%
O=C(CSc1nnc(CNC(=O)c2c(F)cccc2Cl)o1)NCc1ccccc1	-0.5%	x	-7.7%	0.8%
S=C(Nc1ccccc1)N1CCC(Cc2ccccc2)CC1	-0.3%	x	6.31µM*	6.31µM*
Cc1cc(C(=O)N/N=C/c2cccc(OC(=O)c3cccc(Br)c3)c2)n[nH]1	0.4%	x	-24.5%	-9.2%
COc1ccc(NC(=O)COC(=O)CCNS(=O)(=O)c2ccccc2)cc1OC	-0.1%	2.4%	-4.2%	-14.1%
Cc1ccc(S(=O)(=O)N2CCC(C(=O)N/N=C/c3cccnc3)CC2)cc1	-0.1%	-4.0%	7.1%	-5.1%
Cc1ccccc1/C=N/NC(=O)c1cccnc1	-1.0%	x	6.8%	-9.0%
Cc1cc(C)nc(NC(=O)/C=C/c2ccccc2Cl)n1	0.5%	-2.3%[46.1 µM]	u	2.2%

Bioassay records from PubChem BioAssay.
